Laboratory results reported in the supplement of paper PMC7156485.
± gives the standard deviation of the averaged measurements.

Experiments:
Details in all cases: concentration: 10 µM; 24 h
[1] = tested on: HCC1569; assay: cell number relative to DMSO (% of DMSO); higher = more cells (less growth inhibition / toxicity)
Summary of the method: (§1)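 Compounds were applied at 10 µM for 24 h at 37 °C, in triplicate, to HCC1569 and TDF cells. The cells were then fixed and stained for H1.0, and nuclei were counterstained with DAPI. Nuclear H1.0 intensity or cell number is reported relative to the plate control as a percent, taking the median of replicates. Smoothing for positional effects was applied to HCC1569 values only.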

[2] = tested on: TDF; assay: as above
Summary of the method: as §1

[3] = tested on: TDF; assay: H1.0 immunofluorescence intensity relative to DMSO (% of DMSO); higher = stronger H1.0 induction, active = 120 or more
Summary of the method: as §1

[4] = tested on: HCC1569; assay: H1.0 immunofluorescence intensity relative to DMSO (% of DMSO); higher = stronger H1.0 induction, active = 140 or more
Summary of the method: as §1
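Wherever H1.0 immunofluorescence intensity relative to DMSO is given: TDF is a line of transformed human dermal fibroblasts of mesenchymal origin.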
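Wherever cell number relative to DMSO is given: TDF denotes transformed human dermal fibroblasts of mesenchymal origin.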

Structure (SMILES) | cell number [1] | cell number [2] | H1.0 immunofluorescence intensity [3] | H1.0 immunofluorescence intensity [4]
Fc1ccc(C2CCNCC2COc2ccc3c(c2)OCO3)cc1 (stereo unspecified) [Paroxetine] | 97.7 | 99.3 | 99.1 (inactive) | 114 (inactive)
NC(CC(=O)[O-])C(=O)O.NC(CC(=O)[O-])C(=O)O.[Mg+2] [magnesium bis[(3S)-3-amino-3-carboxypropanoate]] | 101 | 102 | 94.5 (inactive) | 109 (inactive)
N#Cc1c(-c2ccccc2)no[n+]1[O-] [4-Phenyl-3-furoxancarbonitrile] | 64.2 | 93.3 | 93.2 (inactive) | 122 (inactive)
CCCCCCC=CCCCCCCCCCC(=O)O [11(E)-Octadecenoic acid] | 101 | 99.5 | 105 (inactive) | 103 (inactive)
O=C(Nc1nc2ccc(NC(=O)C34CC5CC(CC(C5)C3)C4)cc2s1)c1ccccc1 | 45 | 20.4 | 170 (active) | 146 (active)
Nc1nnc(-c2cccc(Cl)c2Cl)c(N)n1 [Lamotrigine] | 99.6 ± 2.1 | 105 ± 2 | 87.7 (inactive) | 101 (inactive)
CC(=O)NCC1CN(c2ccc(N3CCOCC3)c(F)c2)C(=O)O1 (stereo unspecified) [Linezolid] | 104 | 99.7 | 93.4 (inactive) | 110 (inactive)
CCCCCCCCCCCC=CC(C)(C)C=CCCCC(=O)O [7,7-Dimethyleicosadienoic acid] | 105 ± 6.3 | 99.5 ± 3.4 | 99 (inactive) | 95.5 (inactive)
C=CCn1c(=O)c2c(nc(-c3ccc(S(=O)(=O)O)cc3)n2C)n(C)c1=O [1-Allyl-3,7-dimethyl-8-p-sulfophenylxanthine] | 102 | 108 | 99.2 (inactive) | 105 (inactive)
